# According to PubChem BioAssay (Tox21):
# Values joined by “and” are separate entries in the source; they are usually repeats but may differ in a detail not shown here. Equal entries are not always repeated. A structure can be active in one record and inactive in another. Active and inactive are the calls of the source. Entries that show only a call come without a potency. Unless noted, calls come from the whole dose curve; as a rule, active = well fitted curve in the direction sought with a large enough effect in the repeat runs; inconclusive = weak or mixed curves; inactive = no such curve, though single readings can be large; an effect the other way counts as inactive or inconclusive.
# How the values were obtained:
# [1] = qHTS assay to identify small molecule antagonists of the thyroid receptor (TR) signaling pathway - cell viability counter screen (AID 743064); note: nearly all actives have a fitted effect of over 50% in size; note: potency is the fitted concentration of half-maximal effect
# How it was run: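 Viability of T3-stimulated (1 nM final) GH3.TRE-Luc cells is measured by CellTiter-Fluor fluorescence after 23.5 h compound exposure at 37 °C plus 30 min reagent incubation.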
# [2] = qHTS assay to identify small molecule antagonists of the thyroid receptor (TR) signaling pathway (AID 743065); note: nearly all actives have a fitted effect of over 55% in size; note: potency is the fitted concentration of half-maximal effect
# How it was run: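 GH3.TRE-Luc rat pituitary cells carrying two TR response elements driving luciferase were plated for 4 h, given compound plus 1 nM T3 (final), and incubated 23.5 h at 37 C. ONE-Glo luminescence measured reporter inhibition; CellTiter-Fluor fluorescence tracked cytotoxicity.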
# [3] = system: thyroid hormone receptor (rat, GH3 cells); assay: qHTS assay to identify small molecule agonists of the thyroid receptor (TR) signaling pathway (AID 743066; calls by dose curve)
# [4] = molecular target: Estrogen receptor (Homo sapiens) (UniProt P03372); assay: qHTS assay to identify small molecule antagonists of the estrogen receptor alpha (ER-alpha) signaling pathway (AID 743069; active = well fitted curve in the direction sought with a large enough effect in the signal ratio in the repeat runs, not every such curve was filed as active; inconclusive = weak or mixed curves, or effect the other way; inactive = no such curve, though single readings can be large or run the other way; the % refers to the signal ratio; note: potency is the fitted concentration of half-maximal effect)
# How it was run: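 HEK293 cells stably carrying an ER-alpha-UAS-bla beta-lactamase reporter were pre-cultured overnight in 2% charcoal-stripped FBS medium. Test compounds in DMSO were added together with 17beta-estradiol for 18 hr at 37C. Read-out was fluorescence after 2 hr with LiveBLAzer B/G FRET substrate at room temperature.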
# [5] = qHTS assay to identify small molecule antagonists of the estrogen receptor alpha (ER-alpha) signaling pathway - cell viability counter screen (AID 743074; calls by dose curve; note: nearly all actives have a fitted effect of over 45% in size; note: potency is the fitted concentration of half-maximal effect)
# [6] = molecular target: Estrogen receptor (Homo sapiens) (UniProt P03372); assay: qHTS assay to identify small molecule agonists of the estrogen receptor alpha (ER-alpha) signaling pathway (AID 743075; calls by dose curve)
# [7] = molecular target: Estrogen receptor (Homo sapiens) (UniProt P03372); assay: qHTS assay to identify small molecule agonists of the estrogen receptor alpha (ER-alpha) signaling pathway using the BG1 cell line (AID 743079); note: nearly all actives have a fitted effect of over 20% in size; note: potency is the fitted concentration of half-maximal effect
# [8] = qHTS assay to identify small molecule antagonists of the estrogen receptor alpha (ER-alpha) signaling pathway using the BG1 cell line (AID 743080; calls by dose curve;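 note: BG1 cells stimulated with 17beta-estradiol alongside compound; nearly all actives have a fitted effect of over 25% in size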; note: potency is the fitted concentration of half-maximal effect)
# How it was run: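 Seeding, 24 h rest, compound transfer from DMSO, 17beta-estradiol addition, 21.5 h incubation, CellTiter-Fluor (30 min, 37 C), then ONE-Glo (30 min, room temperature): this sequence was run on BG1-Luc-4E2 reporter cells.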
# [9] = qHTS assay to identify small molecule antagonists of the estrogen receptor alpha (ER-alpha) signaling pathway using the BG1 cell line - cell viability counter screen (AID 743081);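 note: compound given together with 17beta-estradiol as the ER stimulus; nearly all actives have a fitted effect of over 45% in size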; note: potency is the fitted concentration of half-maximal effect
# [10] = molecular target: Aromatase (Homo sapiens) (UniProt P11511); assay: qHTS assay to identify aromatase inhibitors (AID 743083); note: nearly all actives have a fitted effect of over 55% in size; note: potency is the fitted concentration of half-maximal effect
# [11] = qHTS assay to identify aromatase inhibitors - cell viability counter screen (AID 743084);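 note: cells stimulated with testosterone during compound exposure; nearly all actives have a fitted effect of over 55% in size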; note: potency is the fitted concentration of half-maximal effect
# [12] = qHTS assay to identify small molecule that activate the aryl hydrocarbon receptor (AhR) signaling pathway - cell viability counter screen (AID 743086); note: nearly all actives have a fitted effect of over 45% in size; note: potency is the fitted concentration of half-maximal effect
# How it was run: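 HepG2-AhR-luc (HG2L7.5c1) cells, 4000/well, were preincubated 5 h at 37C, exposed to compound in qHTS format for 24 hr at 37C, then given CellTiter-Fluor for 30 min; viability was read as fluorescence in the reporter wells.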
# [13] = molecular target: Peroxisome proliferator-activated receptor gamma (Homo sapiens) (UniProt P37231); assay: qHTS assay to identify small molecule agonists of the peroxisome proliferator-activated receptor gamma (PPARg) signaling pathway (AID 743094; active = well fitted activation curve with a large enough effect in the signal ratio in the repeat runs, not every such curve was filed as active; inconclusive = weak or mixed curves, or effect the other way; inactive = no such curve, though single readings can be large or run the other way; the % refers to the signal ratio)
# How it was run: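 Following 5 h plating at 37C, PPARg-bla HEK293H cells receive compound or DMSO for 17 h; fluorescence intensity is recorded after LiveBLAzer B/G loading for 1 h at room temperature.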
# [14] = molecular target: Aryl hydrocarbon receptor (Homo sapiens) (UniProt P35869); assay: qHTS assay to identify small molecule that activate the aryl hydrocarbon receptor (AhR) signaling pathway (AID 743085); note: nearly all actives have a fitted effect of over 15% in size; note: potency is the fitted concentration of half-maximal effect;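 for activation: HG2L7.5c1 human HepG2 liver cells with stably integrated DRE-driven firefly reporter; series mostly up to about 70 µM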
# How it was run: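 A multiplexed format paired cell viability (CellTiter-Fluor fluorescence) with AhR-dependent luciferase output (ONE-Glo luminescence) in the same wells of HepG2 DRE-luc cells after 24 h compound exposure at 37C.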
# [15] = qHTS assay to identify small molecule agonists of the peroxisome proliferator-activated receptor delta (PPARd) signaling pathway - cell viability counter screen (AID 743211); note: potency is the fitted concentration of half-maximal effect; nearly all actives have a fitted effect of over 55% in size
# How it was run: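 Tox21 library compounds, delivered in DMSO, were incubated 17 h with PPARd-bla HEK293H cells; cytotoxicity was taken from CellTiter-Glo luminescence read 30 min after reagent addition.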
# [16] = qHTS assay to identify small molecule antagonists of the peroxisome proliferator-activated receptor gamma (PPARg) signaling pathway - cell viability counter screen (AID 743194); note: nearly all actives have a fitted effect of over 55% in size; note: potency is the fitted concentration of half-maximal effect
# How it was run: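 PPARg-UAS-bla HEK293H cells were plated, rested 5 h at 37 C, then treated with compounds plus rosiglitazone (50 nM final) for 17 h at 37 C; viability was then read by CellTiter-Glo luminescence after 30 min at room temperature.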
# [17] = qHTS assay for small molecule agonists of the antioxidant response element (ARE) signaling pathway (AID 743202; active = well fitted activation curve with a large enough effect in the signal ratio in the repeat runs, not every such curve was filed as active; inconclusive = weak or mixed curves, or effect the other way; inactive = no such curve, though single readings can be large or run the other way; the % refers to the signal ratio; note: potency is the fitted concentration of half-maximal effect)
# How it was run: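 Read-out: LiveBLAzer B/G FRET substrate fluorescence after 2 h at room temperature, following 16 h compound treatment at 37 C of HepG2 cells carrying an ARE-driven beta-lactamase reporter.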
# Chain of Aromatase (Homo sapiens) (P11511 whole entry, looked up): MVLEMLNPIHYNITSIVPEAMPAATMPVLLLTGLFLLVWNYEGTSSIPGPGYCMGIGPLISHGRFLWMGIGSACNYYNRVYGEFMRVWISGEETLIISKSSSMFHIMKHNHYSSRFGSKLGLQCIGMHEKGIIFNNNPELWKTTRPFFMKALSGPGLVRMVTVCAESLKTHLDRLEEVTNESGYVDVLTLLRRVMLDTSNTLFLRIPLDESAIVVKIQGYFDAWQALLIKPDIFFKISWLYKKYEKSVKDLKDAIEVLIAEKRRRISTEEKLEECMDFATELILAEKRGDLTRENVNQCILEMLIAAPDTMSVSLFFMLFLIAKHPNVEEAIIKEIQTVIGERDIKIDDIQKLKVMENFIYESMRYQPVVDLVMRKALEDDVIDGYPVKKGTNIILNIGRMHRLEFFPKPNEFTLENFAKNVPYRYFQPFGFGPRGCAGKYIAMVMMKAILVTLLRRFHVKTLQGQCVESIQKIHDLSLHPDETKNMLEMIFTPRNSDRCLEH
# Chain of Estrogen receptor (Homo sapiens) (P03372 whole entry, looked up): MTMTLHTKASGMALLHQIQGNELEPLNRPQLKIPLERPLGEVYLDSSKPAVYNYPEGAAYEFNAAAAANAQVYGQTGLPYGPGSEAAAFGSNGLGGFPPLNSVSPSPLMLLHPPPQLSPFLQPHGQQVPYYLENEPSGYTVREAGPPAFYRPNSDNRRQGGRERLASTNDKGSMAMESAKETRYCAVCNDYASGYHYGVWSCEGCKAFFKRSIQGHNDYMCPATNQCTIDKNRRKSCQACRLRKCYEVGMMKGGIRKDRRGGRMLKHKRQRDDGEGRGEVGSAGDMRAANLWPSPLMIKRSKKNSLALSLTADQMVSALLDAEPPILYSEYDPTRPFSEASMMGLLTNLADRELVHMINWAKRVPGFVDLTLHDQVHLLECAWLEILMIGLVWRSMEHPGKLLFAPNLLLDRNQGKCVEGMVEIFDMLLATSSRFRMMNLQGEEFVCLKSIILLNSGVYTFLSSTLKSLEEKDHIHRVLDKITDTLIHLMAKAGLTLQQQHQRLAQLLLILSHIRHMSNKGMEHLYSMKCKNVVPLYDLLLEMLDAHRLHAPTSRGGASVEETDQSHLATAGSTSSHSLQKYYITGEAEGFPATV
# Chain of Aryl hydrocarbon receptor (Homo sapiens) (P35869 whole entry, looked up): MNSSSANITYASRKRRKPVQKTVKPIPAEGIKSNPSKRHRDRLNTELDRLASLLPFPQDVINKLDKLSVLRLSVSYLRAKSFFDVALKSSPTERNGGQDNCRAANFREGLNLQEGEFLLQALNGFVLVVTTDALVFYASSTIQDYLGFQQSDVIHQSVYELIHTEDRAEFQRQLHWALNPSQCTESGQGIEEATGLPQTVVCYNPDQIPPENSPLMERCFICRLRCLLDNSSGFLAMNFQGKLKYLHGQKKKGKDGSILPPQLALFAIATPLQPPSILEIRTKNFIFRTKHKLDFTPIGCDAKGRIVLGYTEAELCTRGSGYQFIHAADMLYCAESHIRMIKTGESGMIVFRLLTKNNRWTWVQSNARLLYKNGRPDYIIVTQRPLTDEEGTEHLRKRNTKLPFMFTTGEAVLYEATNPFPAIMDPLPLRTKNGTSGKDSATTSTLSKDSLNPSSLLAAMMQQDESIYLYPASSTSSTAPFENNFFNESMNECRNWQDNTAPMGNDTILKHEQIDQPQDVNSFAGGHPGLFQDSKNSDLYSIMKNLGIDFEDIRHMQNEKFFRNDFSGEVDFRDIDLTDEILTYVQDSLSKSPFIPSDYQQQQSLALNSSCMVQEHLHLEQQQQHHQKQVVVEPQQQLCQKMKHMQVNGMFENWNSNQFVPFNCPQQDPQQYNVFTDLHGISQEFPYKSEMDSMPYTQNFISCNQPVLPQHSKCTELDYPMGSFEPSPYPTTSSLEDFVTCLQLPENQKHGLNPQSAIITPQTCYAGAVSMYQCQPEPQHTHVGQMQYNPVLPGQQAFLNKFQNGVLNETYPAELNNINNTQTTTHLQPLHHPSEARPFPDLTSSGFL
# Chain of Peroxisome proliferator-activated receptor gamma (Homo sapiens) (P37231 whole entry, looked up): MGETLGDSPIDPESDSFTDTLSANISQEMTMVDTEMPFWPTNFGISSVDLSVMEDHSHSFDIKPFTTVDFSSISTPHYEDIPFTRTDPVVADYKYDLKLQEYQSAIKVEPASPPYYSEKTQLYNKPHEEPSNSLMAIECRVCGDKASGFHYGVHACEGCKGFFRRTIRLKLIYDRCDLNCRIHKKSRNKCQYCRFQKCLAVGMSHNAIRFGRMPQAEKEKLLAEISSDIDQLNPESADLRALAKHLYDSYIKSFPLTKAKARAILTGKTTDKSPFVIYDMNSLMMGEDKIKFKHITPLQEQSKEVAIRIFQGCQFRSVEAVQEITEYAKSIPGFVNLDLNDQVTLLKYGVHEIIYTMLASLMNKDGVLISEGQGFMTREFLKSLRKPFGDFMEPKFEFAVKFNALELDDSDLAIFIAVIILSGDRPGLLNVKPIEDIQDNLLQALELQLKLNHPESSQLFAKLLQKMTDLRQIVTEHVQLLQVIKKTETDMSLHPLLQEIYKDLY
SMILES,Potency [1],Potency [2],Potency [3],Potency [4],Potency [5],Potency [6],Potency [7],Potency [8],Potency [9],Potency [10],Potency [11],Potency [12],Potency [13],Potency [14],Potency [15],Potency [16],Potency [17]
Nc1nc(/C(=C/CC(=O)O)C(=O)N[C@@H]2C(=O)N3C(C(=O)O)=CCS[C@H]23)cs1,inactive,inactive,inactive,inactive,inactive,inactive,inactive,inactive,inactive,inactive,inactive,inactive,inactive,–,–,–,–
O=C(O)Cc1nn(Cc2ccc(Br)cc2F)c(=O)c2ccccc12,inactive,inactive,inactive,inactive,inactive,inactive,inactive,inactive,inactive,inactive,inactive,inactive,inactive,inactive,–,–,–
COC(=O)C(CN)c1c[nH]c2ccc(OC)cc12 (stereo not drawn),inactive,inactive,inactive,inactive,inactive,inactive,inactive,inactive,inactive,inactive,inactive,inactive,inactive,–,–,–,–
Cc1cccc(C)c1NC(=O)C1CCCCN1C (stereo not drawn),inactive,inactive,inactive,inactive,inactive,inactive,inactive,inactive,–,inactive,inactive,inactive,inactive,inactive,–,–,–
NC(=O)[C@@H]1C[C@]2(NC(=O)NC2=O)c2cc(F)ccc2O1,inactive,inactive,inactive,inactive,inactive,inactive,inactive,inactive,inactive,inactive,inactive,inactive,inactive,–,–,–,–
CC1(C)S[C@@H]2[C@H](N3C(=O)C(c4ccccc4)NC3(C)C)C(=O)N2[C@H]1C(=O)O (stereo partly drawn),inactive,inactive,inactive,inactive,inactive,inactive,inactive,inactive,inactive,inactive,inactive,inactive,inactive,inactive,–,–,–
C[C@H](Cc1ccc(O)c(O)c1)[C@@H](C)Cc1ccc(O)c(O)c1,9.44 µM (active),8.41 µM (active),inactive,inactive,inactive,inactive,inactive,inactive,inactive,inactive,inactive,inactive,inactive,–,–,–,–
CCCCCCCCCCCCCCCC(=O)OC[C@H](COP(=O)([O-])OCC[N+](C)(C)C)OC(=O)CCCCCCCCCCCCCCC,inactive,inactive,inactive,inactive,inactive,inactive,inactive,inactive,inactive,inactive,inactive,inactive,inactive,inactive,–,–,–
CS(=O)(=O)c1ccc([C@@H](O)[C@@H](COC(=O)CN)NC(=O)C(Cl)Cl)cc1,inactive,inactive,inactive,inactive,inactive,inactive,inactive,inactive,inactive,inactive,inactive,inactive,inactive,inactive,–,–,–
O=P(O)(O)CP(=O)(O)O,inactive,inactive,inactive,inactive,inactive,inactive,inactive,inactive,inactive,inactive,inactive,inactive,inactive,inactive,–,–,–
CC(C)NCC1CCc2cc(CO)c([N+](=O)[O-])cc2N1 (stereo not drawn),inactive,inactive,inactive,inactive,inactive,inactive,inactive,inactive,–,inactive,inactive,inactive,inactive,inactive,–,–,–
C=C(Nc1ccc(OCC)cc1)Nc1ccc(OCC)cc1,inactive,inactive,inactive,inactive,inactive,inactive,inactive,inactive,inactive,inactive,inactive,inactive,inactive,inactive,–,–,–
Nc1nc(NC2CC2)c2ncn([C@@H]3C=C[C@@H](CO)C3)c2n1,inactive,inactive,inactive,inactive,inactive,inactive,2.66 µM (active),–,inactive,inactive,inactive,inactive,inactive,8.41 µM (active),–,–,–
Cc1c(N)nc([C@H](CC(N)=O)NC[C@H](N)C(N)=O)nc1C(=O)N[C@H](C(=O)N[C@H](C)[C@@H](O)[C@H](C)C(=O)N[C@H](C(=O)NCCc1nc(-c2nc(C(=O)NCCCCN=C(N)N)cs2)cs1)[C@@H](C)O)[C@@H](O[C@@H]1O[C@@H](CO)[C@@H](O)[C@H](O)[C@@H]1O[C@H]1O[C@H](CO)[C@@H](O)[C@H](OC(N)=O)[C@@H]1O)c1cnc[nH]1,inactive and 4.22 µM (active),3.76 µM (active) and 841 nM (active),inactive,–,inactive,inactive,inactive,–,inactive,inactive,inactive,inactive,inactive,inactive,–,–,–
CC(=O)OCC(=O)[C@@]1(O)CC[C@H]2[C@@H]3C[C@H](C)C4=CC(=O)C=C[C@]4(C)[C@H]3[C@@H](O)C[C@@]21C,inactive,inactive,inactive,–,inactive,inactive,18.8 µM (active),–,inactive,inactive,inactive,inactive,inactive,inactive,–,–,–
CC(=O)OCC(=O)[C@@]1(O)CC[C@H]2[C@@H]3CCC4=CC(=O)CC[C@]4(C)C3=CC[C@@]21C,inactive,inactive,inactive,inactive,inactive,inactive,29.8 µM (active),–,inactive,inactive,inactive,inactive,inactive,inactive,–,–,–
CCCCCCCC/C=C\CCCCCCCC(=O)N(CCO)CCO,54.3 µM (active),68.3 µM (active),inactive,21.8 µM [inconclusive] (active),inactive,inactive,–,54.3 µM (active),–,inactive,inactive,inactive,–,inactive,43.5 µM (active),–,–
CC(C)c1ccc2sc3ccccc3c(=O)c2c1,inactive,inactive,inactive,–,inactive,inactive,6.11 µM (active),–,inactive,inactive,inactive,inactive,–,30.6 µM (active),–,inactive,9.69 µM (active)
C/C(=C\C(=O)OCCCCCCCCC(=O)O)C[C@@H]1OC[C@H](C[C@@H]2O[C@H]2[C@@H](C)[C@H](C)O)[C@@H](O)[C@H]1O,inactive,inactive,inactive,inactive,inactive,inactive,inactive,–,inactive,inactive,inactive,inactive,inactive,inactive,–,–,–
C=CC[N+]1([C@H]2C[C@H]3[C@@H]4CC[C@H]5C[C@H](O)[C@@H](N6CCOCC6)C[C@]5(C)[C@H]4CC[C@]3(C)[C@H]2OC(C)=O)CCCC1,inactive,inactive,inactive,inactive,inactive,inactive,26.6 µM (active),–,inactive,inactive,inactive,inactive,inactive,inactive,–,–,–
CCCCCCOC(=O)c1cccnc1,inactive,inactive,inactive,inactive,–,inactive,inactive,–,inactive,inactive,inactive,inactive,inactive,inactive,–,–,–
Cc1cc(-c2ccc(N=Nc3ccc4c(S(=O)(=O)O)cc(S(=O)(=O)O)c(N)c4c3O)c(C)c2)ccc1N=Nc1ccc2c(S(=O)(=O)O)cc(S(=O)(=O)O)c(N)c2c1O,inactive,23.7 µM (active),inactive,inactive,–,inactive,–,–,inactive,26.6 µM (active),23.7 µM (active),inactive and 29.8 µM (active),inactive,inactive,–,–,–
CC[C@@H](C(=O)[C@@H](C)[C@@H](O)[C@H](C)CCc1ccc(C)c(O)c1C(=O)O)[C@H]1O[C@](CC)([C@H]2CC[C@](O)(CC)[C@H](C)O2)C[C@@H]1C,3.35 µM (active),1.33 µM (active),inactive,–,19 µM (active),inactive,inactive,–,–,inactive,–,29.8 µM (active),inactive,inactive,–,–,–
Cc1c(O)c(=O)ccn1C,inactive,inactive,inactive,inactive,inactive,inactive,inactive,–,inactive,inactive,inactive,inactive,inactive,inactive,–,–,–
CC(C)Cc1ccc([C@H](C)C(=O)O)cc1,inactive,inactive,inactive,inactive,inactive,inactive,inactive,–,inactive,inactive,inactive,–,inactive,inactive,–,–,–
C[C@H](O)CN(C)C,inactive,inactive,inactive,inactive,inactive,inactive,–,inactive,inactive,inactive,inactive,inactive,inactive,inactive,–,–,–
COc1cc(/C=C/C(=O)CC(=O)/C=C/c2ccc(O)c(OC)c2)ccc1O,23.7 µM (active) and inactive and 13.8 µM (active),23.7 µM (active) and 17.3 µM (active),inactive,–,inactive and 49.3 µM (active),inactive,23.7 µM (active) and inactive,inactive,inactive and 54.8 µM (active),inactive and 48.9 µM (active),inactive,inactive and 27.5 µM (active),–,inactive,34.9 µM (active),43.9 µM (active),–
